VP16 counter: VP16 counterscreen qHTS for inhibitors of ROR gamma transcriptional activity | Drosophila S2 Gal4-VP16 UAS-luciferase, luminescence, 20 h | Potency, µM (titrated, usually from 53.6 µM), for the others: at the top dose activity, negative = inhibition, hits mostly inhibitors | actives 3.5% (n = 310,000) | AID 2546, 2010;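 also: Gal4-VP16 expression switched on by copper sulfate through the metallothionein promoter; potency is read from the fitted curve at half-maximal effect; nearly all actives have a fitted effect of over 50% in size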
RORgamma inh: qHTS for inhibitors of ROR gamma transcriptional activity | Drosophila S2 Gal4-RORgamma UAS-luciferase reporter, 20 h | Potency, µM (titrated, usually from 53.6 µM), without a hit: at the highest dose activity change, negative = inhibition, hits mostly inhibitors | Nuclear receptor ROR-gamma (Mus musculus), P51450 | actives 5.4% (n = 310,000); also: potency is read from the fitted curve at half-maximal effect; nearly all actives have a fitted effect of over 60% in size
Target sequence (P51450 whole entry, looked up, the tested form may be a part): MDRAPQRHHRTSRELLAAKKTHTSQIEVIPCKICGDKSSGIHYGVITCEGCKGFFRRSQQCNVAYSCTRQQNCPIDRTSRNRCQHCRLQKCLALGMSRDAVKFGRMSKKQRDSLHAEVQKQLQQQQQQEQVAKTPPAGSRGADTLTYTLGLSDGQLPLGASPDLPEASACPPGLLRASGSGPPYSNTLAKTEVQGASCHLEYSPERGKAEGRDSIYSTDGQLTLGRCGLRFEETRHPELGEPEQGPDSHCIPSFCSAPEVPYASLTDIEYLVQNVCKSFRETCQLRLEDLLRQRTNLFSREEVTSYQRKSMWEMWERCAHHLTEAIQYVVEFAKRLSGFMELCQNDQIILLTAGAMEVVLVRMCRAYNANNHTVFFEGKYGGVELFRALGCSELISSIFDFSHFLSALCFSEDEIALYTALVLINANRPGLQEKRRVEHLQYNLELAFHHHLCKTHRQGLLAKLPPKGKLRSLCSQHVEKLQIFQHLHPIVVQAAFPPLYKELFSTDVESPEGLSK
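Read-out: Photinus luciferase luminescence; inhibitors lower reporter signal. Insect Schneider cells with Gal4-ROR gamma fusion under metallothionein promoter, UAS reporter; 700 uM final copper sulfate induction, 20 hr, ambient temperature.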
ELG1 repair inh: qHTS screen for small molecules that inhibit ELG1-dependent DNA repair in human embryonic kidney (HEK293T) cells expressing luciferase-tagged ELG1 | AID 504467, 2011 | actives 2.3% (n = 330,000) | HEK293T ELG1-luciferase reporter, luminescence, 16 h; DNA damage induced by 5-fluorouridine | Potency, µM (top dose mostly 46.1 µM), without a hit: at the highest dose activity change, negative = inhibition, usual class: inhibitors; also: potency is read from the fitted curve at half-maximal effect; nearly all actives have a fitted effect of over 55% in size
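5-Fluorouridine DNA damage + compound/DMSO, 2,000 cells/well, 16 h, 37 °C/5% CO2. ONE-Glo, 30 min RT, luminescence. Readout = decrease in reporter signal.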
DT40 TDP1 CPT: qHTS for Inhibitors of human tyrosyl-DNA phosphodiesterase 1 (TDP1): qHTS in cells in presence of CPT; chicken DT40 Tdp1-/-;hTDP1 cells + 20 nM CPT, ATP luminescence, 48 h; Potency, µM (highest dose often 46.2 µM), for the others: at the top dose activity change, negative = growth inhibition, usual class: inhibitors; actives 12% (n = 420,000); AID 686979, 2013; also: potency is read from the fitted curve at half-maximal effect; nearly all actives have a fitted effect of over 55% in size
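Chicken DT40 Tdp1-/- cells stably complemented with human TDP1 were seeded at 400 cells/well in medium containing 20 nM camptothecin, exposed to pin-transferred compounds, and grown at 37 °C for at least 48 hr. Viability was read as ATP luminescence.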
TDP1 cell noCPT: qHTS for Inhibitors of human tyrosyl-DNA phosphodiesterase 1 (TDP1): qHTS in cells in absence of CPT; actives 15% (n = 420,000); Potency, µM (titrated, usually from 46.2 µM), inactives show top-dose activity change, negative = growth inhibition, hits mostly inhibitors; DT40 Tdp1-/- hTDP1 cells, no CPT, ATP luminescence, 48 h; AID 686978, 2013; also: potency is read from the fitted curve at half-maximal effect; nearly all actives have a fitted effect of over 55% in size
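Stably hTDP1-transfected Tdp1-null chicken DT40 cells were treated with library compounds minus camptothecin and grown for at least 48 hr at 37 °C, after which cellular ATP was quantified by luminescence.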
IL-1B inflam inh: qHTS for Inhibitors of Inflammasome Signaling: IL-1-beta AlphaLISA Primary Screen. THP-1 LPS/ATP IL-1B secretion, AlphaLISA, 16 h; hits give low values. activity change, % at 57.5 µM. actives 4.7% (n = 360,000); in the data active = activity change below about -50%; inconclusive = mostly about -30% to -49%
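Secreted IL-1B measured by AlphaLISA bead assay after 16 h compound exposure of THP-1 cells; compounds (final up to 57.5 uM) added 1 h before LPS (250 ng/mL) and ATP (1.25 mM) stimulation; lower signal means less secretion.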
Numbers without * were called inactive; ? = inconclusive; · = no result given; [ ] = another dose, or the depositor's remark. An excerpt weighted towards active compounds, which were near 21% of everything screened. Unless noted, calls follow the shape of the dose curve; as a rule, active = well fitted curve in the direction sought with a large enough effect; inconclusive = small, poorly fitted or top-dose-only effect, or another doubt; inactive = no such curve, though single readings can be large; an effect the other way counts as inactive or inconclusive. % is scaled to controls: 0 for no effect and ±100 for the full control effect.

SMILES	VP16 counter	RORgamma inh	ELG1 repair inh	DT40 TDP1 CPT	TDP1 cell noCPT	IL-1B inflam inh
Cc1ccc(C)c(S(=O)(=O)Nc2ccccc2C(=O)Nc2cc(C)on2)c1	-9%	-36%	26µM*	16µM*	?	34
COc1cccc(OCC(O)CNC(C)c2ccccc2)c1 (stereo not drawn)	-7%	0%	0%	?	?	-25
O=C(N/N=C1\CCCc2ccccc21)c1ccccc1Cl	6%	7%	?	2.1µM*	-25%	-18
Cc1ccc(C(C)C)c(OCC(O)CNC2CCCC2)c1 (stereo not drawn)	-6%	?	-7%	23µM*	16µM*	-51*
CC(C)(C)OC(=O)NCCCC[C@H](NC(=O)c1nc[nH]c1C(=O)NCC(=O)OCc1ccccc1)C(=O)OC(C)(C)C	?	28µM*	-25%	15µM*	?	-1
C#CCN1C=CC(=O)[C@@H](OC(=O)Nc2ccc(Br)cc2)[C@H]1c1ccccc1Br	·	·	·	?	?	-25
CSc1ccccc1NC(=O)c1ccc(N2CCCC2=O)cc1	·	·	?	7%	7%	-5
COc1ccc(Cl)cc1S(=O)(=O)n1nnc2ccccc21	1%	5%	-1%	8%	-10%	-7
N#C/C(=C(/O)CN1C(=O)c2ccccc2C1=O)c1nc2ccccc2[nH]1	?	11µM*	2%	-7%	-20%	12
CN(CCCNC(=O)c1cccn2c(=O)c3ccccc3nc12)Cc1ccccc1	-5%	-31%	-23%	22µM*	?	?
CC1=C(C(=O)N(C(C)C)C(C)C)CC(CC(=O)NC2CC2)C(=O)N1CCCN1CCCC1=O (stereo not drawn)	·	·	·	-6%	?	0
COc1ccc(CN2CCN(Cc3ccc4ccccc4c3)CC2)cc1OC	-9%	35%	-14%	?	18µM*	?
CCC(=O)N(CCC1(C(C)C)CCOC(C)(C)C1)C(C)c1cccs1 (stereo not drawn)	7%	31%	-3%	?	?	5
COCCn1cc(C(=S)N2CCOCC2)c2ccccc21	9%	-15%	?	-28%	5%	24
CCOc1ccccc1NC(=S)N1CCN(c2ccc(OC)cc2)CC1	18µM*	11µM*	-1%	-29%	-20%	-8
COc1ccc(OCC(=O)Nc2cc(-c3nn(C)c(=O)c4ccccc34)ccc2OC)cc1	-5%	-6%	?	16µM*	16µM*	-2
Cc1cccnc1-c1cccc2c1OC(CNC(=O)Cc1c(C)noc1C)C2 (stereo not drawn)	·	·	·	8%[9.04 µM]	-15%	·
C=CCN(C(=O)CSc1nc2ccsc2c(=O)n1Cc1ccc(C(=O)O)cc1)c1ccccc1	·	·	·	2%	-1%	63
O=C1NC[C@H](CCCCN2CCN(CCc3ccc(O)cc3)C(=O)C2=O)N(CCc2ccc(O)cc2)C1=O	·	·	·	3%	-6%	4
CC(C)CN1CCN(Cc2ccc3ncccc3c2)CC1CCO (stereo not drawn)	-15%	-22%	1%	6%	19%	31
